Assay outcomes deposited in PubChem BioAssay by Sanford-Burnham Center for Chemical Genomics.
SENP8 block-1: SENP8 (human) protease inhibition; recombinant SENP8, Nedd8 substrate fluorescence; Q96LD8; AID 602440; 360,000 compounds, 0.64% hits; inhibition, % at 20 µM; in the data active means inhibition mostly above about 40%, no sharp cut-off; inactive means mostly below about 27%
SENP6 inh: blocks the human protease SENP6. Q9GZR1. Recombinant SENP6 catalytic domain, aminoluciferin luminescence. inhibition, % at 10 µM. 330,000 compounds, 1.8% hits;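 active means inhibition above about 50% at the single tested dose, limit read from the data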;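 further: plate controls were DMSO wells with enzyme for no effect and DMSO wells lacking enzyme for full effect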
Target sequence (Q9GZR1 628-1112 limits assumed): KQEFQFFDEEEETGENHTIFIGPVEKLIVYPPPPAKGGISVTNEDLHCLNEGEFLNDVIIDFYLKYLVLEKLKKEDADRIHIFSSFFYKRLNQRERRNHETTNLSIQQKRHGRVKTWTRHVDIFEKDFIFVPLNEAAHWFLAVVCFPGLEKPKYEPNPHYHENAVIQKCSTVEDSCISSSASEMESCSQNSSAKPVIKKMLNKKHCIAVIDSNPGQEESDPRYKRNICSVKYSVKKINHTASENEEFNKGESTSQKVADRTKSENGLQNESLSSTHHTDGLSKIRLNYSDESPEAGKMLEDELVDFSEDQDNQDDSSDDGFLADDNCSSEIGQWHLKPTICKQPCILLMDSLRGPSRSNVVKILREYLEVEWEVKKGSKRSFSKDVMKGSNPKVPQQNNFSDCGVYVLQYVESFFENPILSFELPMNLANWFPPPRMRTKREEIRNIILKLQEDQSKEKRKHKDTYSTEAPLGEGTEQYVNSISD
SENP7 inh: inhibitors of human SENP7 protease | Q9BQF6 | recombinant SENP7, Z-RLRGG-aminoluciferin luminescence, 40 min | inhibition, % at 5 µM | 330,000 compounds, 1.5% hits;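 active means inhibition above about 50% at the single test dose, limit read from the data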;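 further: plate controls were DMSO with enzyme for no effect and no enzyme buffer wells for full effect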
SENP8 block-2: blocks the human protease SENP8; purified SENP8, Z-RLRGG-aminoluciferin cleavage, luminescence; inhibition, % at 10 µM; 330,000 compounds, 1.2% hits; AID 2540; in the data active means inhibition above about 50%
C8 TRAIL sens: sensitizes caspase-8 expressing cells to TRAIL | NB7+C8 cells + TRAIL, ATPlite viability luminescence | inhibition (viability loss, TRAIL sensitization), % at 10 µM | 360,000 compounds, 1% hits;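 active means compounds causing at least 50% loss of cell viability in the single-dose screen, relative to plate controls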
PPC-1+TRAIL kill: compounds killing PPC-1 cancer cells with TRAIL present (potentiator screen, no TRAIL-free arm). PPC-1 cells + TRAIL, ATPLite viability luminescence. AID 1443. 220,000 compounds, 0.41% hits. cell killing (% activity), % at 4 µM or 5 µM;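 active means cell killing above 50% in the first pass at 4 µM, then a duplicate retest at 5 µM averaging 50% or more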;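 further: plate controls were cells with TRAIL plus DMSO for no effect and medium-only wells lacking cells for full effect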
An asterisk follows results filed as active; / = no result given. Rows were chosen to be rich in hits. Some 3% of all compounds tested hit in one or more screens of this group.

SMILES	SENP8 block-1	SENP6 inh	SENP7 inh	SENP8 block-2	C8 TRAIL sens	PPC-1+TRAIL kill
CCC1=NN(S(=O)(=O)c2ccc(C)cc2)C(O)(C(F)(F)F)C1 (stereo not given)	13.1	-8.7	-1.2	-6.2	-6.1	-2.1
O=C(CN1CCN(S(=O)(=O)c2ccc(F)cc2)CC1)Nc1ccc(Cl)c(C(F)(F)F)c1	18.2	-11.9	-6.9	-8.6	60.0*	0.0
Cc1cc(C(=O)COC(=O)c2ccc[nH]c2=O)c(C)n1-c1ccccc1	8.4	3.0	1.8	7.6	71.8*	62.5*
Cc1cccc(-c2nc3cc(NC(=O)C4CCCO4)ccc3o2)c1 (stereo not given)	-410.3	/	/	/	62.9*	55.6*
Cc1cc(=O)n2[nH]c(N)c(N=Nc3ccccc3F)c2n1	31.9	93.9*	85.7*	85.4*	-11.7	14.8
COc1cc(/C=N/NC(=O)CSc2cc(C)c(Br)cc2C)ccc1O	3.0	-5.4	4.9	8.6	8.3	19.0
Cc1c(C(=O)Nc2ccc(Nc3ccccc3)cc2)cccc1[N+](=O)[O-]	20.2	7.7	0.0	0.0	3.7	/
Cc1ccc(/C=N/Nc2cn[nH]c(=O)n2)o1	19.2	-14.6	0.6	1.2	-11.3	5.7
CN(CCN1CCOCC1)Cc1nc(-c2ccccc2)no1	18.1	-18.1	-1.2	-1.6	5.6	22.0
O=C(O)c1ccccc1COc1ccccc1Cl	5.3	-17.8	5.6	-3.3	-4.3	14.2
CC(C)NC(=O)c1ccc2c(c1)N(CC(=O)Nc1ccccc1F)C(=O)C(C)(C)O2	7.3	7.4	-7.8	-9.5	-2.6	/
Clc1ccc(Cn2ncc3c(N4CCCCC4)ncnc32)cc1	8.4	-16.4	7.4	3.8	7.8	-3.3
NC(Cc1ccc(Cl)cc1)c1csc(NC(=O)NCC2CCCCC2)n1 (stereo not given)	18.3	/	/	/	86.0*	/
O=C(Nc1ccc2c(c1)OCCO2)c1ccc(Cl)c([N+](=O)[O-])c1	18.0	19.7	10.8	-10.0	34.1	20.4
COc1ccc(C(=O)CC(C(=O)O)c2ccc3c(c2)OCO3)cc1OC (stereo not given)	-6.2	/	/	/	-19.7	/
C#CCOc1ccc(/C=C2/C(=O)N(c3ccc(S(N)(=O)=O)cc3)N=C2C)cc1OC	62.9*	/	/	/	-4.7	/
COc1cccc(/C=C2\SC(=S)N(CCCC(=O)N3CCCCC3)C2=O)c1	25.5*	28.8	-4.5	2.3	32.2	/
Oc1ccc(/C=N/N2CCOCC2)c(O)c1O	63.2*	14.1	-7.8	-1.9	5.7	12.1
COc1cccc(/C=N/NC(=O)c2ccc([N+](=O)[O-])cc2Cl)c1O	3.7	-7.3	-0.7	-2.9	54.9*	11.6
CC(C)(C)c1ccc(O)c(/C=N\O)c1	11.7	-15.5	-2.1	-15.1	71.5*	-22.9
Nc1ccc(N2CCN(c3ccc(Cl)c(Cl)c3)CC2)cc1	41.4*	3.9	6.9	-9.1	17.4	22.7
CCOC(=O)C1=CCN(S(=O)(=O)c2ccccc2Cl)C1c1cccc(F)c1 (stereo not given)	9.0	/	/	/	70.9*	/
c1ccc(COc2ncnc3c2ncn3CCCNCC(c2ccccc2)c2ccccc2)cc1	-5.9	/	/	/	63.1*	/
O=C(/C=C/c1ccc2c(c1)OCO2)Nc1nncs1	-427.1	59.7*	83.8*	40.8	44.2	35.6
O=C(Nc1ccccc1)Nc1ccccc1-n1ccnc1	8.8	-13.5	3.6	-3.0	-7.0	2.3
SMILES	SENP8 block-1	SENP6 inh	SENP7 inh	SENP8 block-2	C8 TRAIL sens	PPC-1+TRAIL kill
CCCc1cc(=O)oc2c3c(cc(OCC(=O)N[C@@H](C)C(=O)O)c12)OC(C)(C)CC3	-267.9	3.4	-7.1	-5.6	-7.5	/
O=C(CCc1ccc(S(=O)(=O)N2CCOCC2)cc1)N/N=C/c1ccc(O)c(O)c1O	39.4*	-5.1	8.0	-3.5	49.1	10.2
COc1ccc([C@@H]2CC(=O)[C@@H]3CN(S(=O)(=O)c4ccc(C)cc4)[C@H](c4cccc(Cl)c4)C[C@@H]3N2S(=O)(=O)c2ccccc2)cc1	6.7	/	/	/	5.7	/
N/C(CS(=O)(=O)c1ccccc1)=N\OC(=O)c1ccc(F)cc1	6.2	5.4	-5.3	-1.8	-3.3	/
Cc1cc(C)nc(NS(=O)(=O)c2ccc(Br)s2)c1	1.3	21.9	6.5	7.9	-6.5	24.1
CN(C)C(=S)Nc1nc2ccccc2s1	10.0	/	/	/	26.0	-5.0
Cc1cccc2nc3c(nc12)CCCC3	-1.1	9.0	2.0	1.8	-8.7	/
CC(C)CC(=O)Nc1ccc(-c2cn3cccnc3n2)cc1	-273.4	-1.4	1.1	2.8	29.0	/
